# Experimental data reported in PubChem BioAssay.
# Inconclusive results are not listed. Activity calls are given as the source filed them. Unless noted, no cut-off is given here; in the data, nearly all actives have AC50 up to about 26 µM.
# Assays:
# [1] = growth inhibition of DIPG glioma cells, dose response, cell-based, SU-DIPG-XVII, MIPE5.0, CellTiter-Glo, qHTS (AID 1347060); details: SU-DIPG-XVII viability, CellTiter-Glo ATP luminescence;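 for AC50: cells exposed to compound for 48 hours before viability readout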
# [2] = growth inhibition of DIPG glioma cells, dose response, cell-based, SU-DIPG-XIII, MIPE4.0, CellTiter-Glo, qHTS (AID 1347061; cut-off not given, nearly all actives have AC50 up to about 37 µM;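 note: cells exposed to compound for 48 hours before readout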); details: SU-DIPG-XIII viability, CellTiter-Glo ATP luminescence
# [3] = growth inhibition of DIPG glioma cells, dose response, cell-based, SU-DIPG-XIII, MIPE5.0, CellTiter-Glo, qHTS (AID 1347064; cut-off not given, nearly all actives have AC50 up to about 23 µM;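 for AC50: cells exposed to compound for 48 hours before the viability read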); details: SU-DIPG-XIII viability, CellTiter-Glo ATP luminescence
# [4] = viability loss in pontine glioma line – cell-based, SU-DIPG-XXV, MIPE5.0, CellTiter-Glo, qHTS, dose response (AID 1347065); details: CellTiter-Glo ATP luminescence;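 note: cells exposed to compound for 48 hours before ATP readout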
# [5] = SU-DIPG-VI glioma cell viability, MIPE4.0 library, CellTiter-Glo luminescence, qHTS (AID 1347066; cut-off not given, nearly all actives have AC50 up to about 30 µM;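 note: cells exposed to compound for 48 hours before readout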); details: CellTiter-Glo ATP luminescence
# [6] = JHH-DIPG-1 glioma cell viability, MIPE5.0 library, CellTiter-Glo luminescence, qHTS (AID 1347067); details: JHH-DIPG-1 glioma viability, CellTiter-Glo ATP luminescence;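 note: cells exposed to compound for 48 hours before readout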
# [7] = SU-DIPG-XXV glioma cell viability, MIPE5.0 library, qHTS (AID 1347068; cut-off not given, nearly all actives have IC50 up to about 30 µM;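 for IC50: cells exposed to compound for 48 hours before viability readout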)
# [8] = growth inhibition of DIPG glioma cells, dose response, cell-based, JHH-DIPG-1, MIPE4.0, CellTiter-Glo, qHTS (AID 1347062; cut-off not given, nearly all actives have AC50 up to about 27 µM;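 for AC50: cells exposed to compound for two days before readout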); details: JHH-DIPG-1 viability, CellTiter-Glo ATP luminescence
# [9] = growth inhibition of DIPG glioma cells, dose response, cell-based, SU-DIPG-IV, MIPE4.0, CellTiter-Glo, qHTS (AID 1347063; cut-off not given, nearly all actives have AC50 up to about 30 µM;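 note: compound exposure lasted 48 hours before the viability readout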); details: SU-DIPG-IV viability, CellTiter-Glo ATP luminescence
# [10] = sensitizers of A549 cells to miR-34 induction, primary screen, imaging, A549 dox-inducible miR-34, nuclei and caspase counts (AID 1347080;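 active = compounds whose cell count with miR-34 switched on is under 0.7 times the count with it off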); details: A549 miR-34 inducible, Hoechst nuclei count, 48 h
# [11] = survival rescue of mitochondrial mutant cells in low glucose, primary screen, MELAS cybrids, Rieske KO mouse fibroblasts, CellTiter-Glo (AID 1508586;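 active = mean z-score across replicates of 1.96 or higher in either the MELAS or the Rieske mutant cell line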;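 note: z relative to plate mean and SD of compound and empty wells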)
# [12] = hESC survival regulators, cell-based (AID 493140; call rule not given here;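 note: cells exposed to compounds for four days before counting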); details: human embryonic stem cell survival screen; stronger effect = higher value
# [13] = liver-stage malaria parasite growth inhibition, primary screen, cell-based, HepG2, luciferase luminescence, HepG2 viability (AID 624349; in the data active = parasite load remaining mostly below about 12%, no sharp cut-off; inactive = mostly above about 10%;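 note: 100% = mean of DMSO negative control wells on the same plate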); details: P. berghei liver stage in HepG2, luciferase luminescence, concentration not given here; parasite load remaining: stronger effect = lower value; viability: measured here: HepG2 viability without parasites
structure (smiles),measurement,setting,value
O=C1C=CC[C@@H]2[C@H]3CCCN4CCC[C@@H](CN12)[C@@H]34,outcome,[1],inactive
same,outcome,[2],inactive
same,outcome,[3],inactive
same,outcome,[4],inactive
same,outcome,[5],inactive
same,outcome,[6],inactive
same,outcome,[7],inactive
CC(=O)O[C@@]12CO[C@@H]1C[C@H](O)[C@@]1(C)C(=O)[C@H](O)C3=C(C)[C@@H](O)C[C@@](O)([C@@H](OC(=O)c4ccccc4)[C@H]21)C3(C)C,AC50,[1],23.5 µM (active)
same,outcome,[2],inactive
same,outcome,[5],inactive
same,outcome,[6],inactive
same,outcome,[7],inactive
CC1(C)CC(O)CC(C)(C)N1O,outcome,[1],inactive
same,outcome,[2],inactive
same,outcome,[8],inactive
same,outcome,[9],inactive
same,outcome,[3],inactive
same,outcome,[4],inactive
same,outcome,[5],inactive
same,outcome,[6],inactive
same,outcome,[7],inactive
same,fold change,"[10]; stronger effect = lower value, cell number ratio, induced over uninduced",0.97 (inactive)
same,fold change,[10]; measured here: relative caspase fold change +Dox/-Dox,0.416
same,cell count,"[10]; measured here: total cells with miR-34 induction, stronger effect = lower value",7440
same,cell count,[10]; measured here: total cells without miR-34 induction,7670
same,z-score,"[11]; MELAS cybrid survival, CellTiter-Glo 48 h, stronger effect = higher value",-0.227 (inactive)
same,z-score,"[11]; Rieske KO mouse fibroblast survival, CellTiter-Glo 72 h",-0.223
C[C@]12CC[C@H]3[C@@H](CCC4=CC(=O)CC[C@@]43C)[C@@H]1CC[C@@H]2OC(=O)CCC1CCCC1,outcome,[1],inactive
same,AC50,[2],23.5 µM (active)
same,outcome,[8],inactive
same,outcome,[9],inactive
same,outcome,[3],inactive
same,outcome,[5],inactive
same,outcome,[7],inactive
CC(C)(O)/C=C\C(=O)[C@](C)(O)[C@H]1[C@H](O)C[C@]2(C)[C@@H]3CC=C4[C@@H](C=C(O)C(=O)C4(C)C)[C@]3(C)C(=O)C[C@@]12C,AC50,[1],0.0661 µM (active)
same,AC50,[2],18.7 µM (active)
same,AC50,[8],0.105 µM (active)
same,AC50,[9],0.0296 µM (active)
same,AC50,[3],0.0525 µM (active)
same,AC50,[4],0.0295 µM (active)
same,AC50,[5],8.33 µM (active)
same,AC50,[6],0.0525 µM (active)
same,IC50,[7],0.148 µM (active)
C=C[C@H]1CN2CCC1C[C@@H]2[C@@H](O)c1ccnc2ccccc12 (some centres not stated),survival,[12],1.25 (inactive)
same,parasite load remaining,[13],79% (inactive)
same,viability,[13],73.5%
same,outcome,[1],inactive
same,AC50,[2],20.9 µM (active)
same,outcome,[8],inactive
same,outcome,[3],inactive
same,outcome,[4],inactive
same,AC50,[5],20.9 µM (active)
same,outcome,[6],inactive
same,outcome,[7],inactive
COCC1(CO)C(=O)C2CCN1CC2 (configuration not stated),AC50,[1],23.5 µM (active)
same,AC50,[2],20.9 µM (active)
same,AC50,[8],20.9 µM (active)
same,AC50,[9],18.7 µM (active)
same,AC50,[3],8.33 µM (active)
same,AC50,[4],16.6 µM (active)
same,AC50,[6],10.5 µM (active)
same,outcome,[7],inactive
